# According to the supplement of paper PMC8728848:
# Many of the other results were omitted from the sample, so the strongest signals are more common in it than they were.
# Columns and labels:
# Test in all cases: glycan array binding signal (z-score within array); higher = stronger binding
# Details in all cases: glycan notation: IUPAC condensed, linker removed
# [1] = biological target: Fuc(a1-2)Gal
# Procedure, shortened: (§1)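 Columns mapping to the same glycan were averaged after glycan names were converted to IUPAC-condensed notation. The data come from 3228 arrays in the Consortium for Functional Glycomics database, limited to those with an available protein sequence. Binding is reported as a within-array Z-score averaged across arrays of one protein sequence and across linkers.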
# [2] = biological target: Fuc(a1-3)[Gal3S(b1-4)]GlcNAc6S
# Procedure, shortened: as §1
# [3] = biological target: Gal(a1-3)Gal(b1-4)Glc
# Procedure, shortened: as §1
# [4] = biological target: Gal(a1-3)Gal(b1-4)GlcNAc
# Procedure, shortened: as §1
# [5] = biological target: Gal(a1-4)Gal(b1-4)Glc
# Procedure, shortened: as §1
# [6] = biological target: Gal(b1-3)GlcNAc
# Procedure, shortened: as §1
# [7] = biological target: Gal(b1-3)[Fuc(a1-4)]GlcNAc(b1-3)Gal(b1-4)[Fuc(a1-3)]GlcNAc
# Procedure, shortened: as §1
# [8] = biological target: Gal(b1-4)Glc
# Procedure, shortened: as §1
# [9] = biological target: Gal(b1-4)Glc6S
# Procedure, shortened: as §1
# [10] = biological target: Gal(b1-4)GlcNAc(b1-3)Gal(b1-4)GlcNAc
# Procedure, shortened: as §1
# [11] = biological target: Gal(b1-4)GlcNAc(b1-3)Gal(b1-4)GlcNAc(b1-3)Gal(b1-4)GlcNAc
# Procedure, shortened: as §1
# [12] = biological target: Gal3S(b1-4)GlcNAc
# Procedure, shortened: as §1
# [13] = biological target: Gal3S(b1-4)[Fuc(a1-3)]Glc
# Procedure, shortened: as §1
# [14] = biological target: Gal3S4S(b1-4)GlcNAc
# Procedure, shortened: as §1
# [15] = biological target: Gal3S6S(b1-4)GlcNAc6S
# Procedure, shortened: as §1
# [16] = biological target: Gal4S(b1-4)GlcNAc
# Procedure, shortened: as §1
# [17] = biological target: Glc(a1-6)Glc(a1-6)Glc
# Procedure, shortened: as §1
# [18] = biological target: Man(a1-2)Man(a1-2)Man(a1-6)[Man(a1-3)]Man
# Procedure, shortened: as §1
# [19] = biological target: Man(a1-2)Man(a1-3)Man
# Procedure, shortened: as §1
# [20] = biological target: Man(a1-2)Man(a1-3)[Man(a1-2)Man(a1-6)]Man(a1-6)[Man(a1-2)Man(a1-2)Man(a1-3)]Man(b1-4)GlcNAc(b1-4)GlcNAc
# Procedure, shortened: as §1
# [21] = biological target: Neu5Ac(a2-3)Gal(b1-3)GalNAc(b1-3)Gal(b1-4)GlcNAc
# Procedure, shortened: as §1
# [22] = biological target: Neu5Ac(a2-3)Gal(b1-4)[Fuc(a1-3)]GlcNAc6S
# Procedure, shortened: as §1
# [23] = biological target: Neu5Ac(a2-6)Gal(b1-4)GlcNAc(b1-2)Man(a1-3)[Gal(b1-4)GlcNAc(b1-2)Man(a1-6)]Man(b1-4)GlcNAc(b1-4)GlcNAc
# Procedure, shortened: as §1
# [24] = biological target: Fuc(a1-2)Gal(b1-3)GlcNAc
# Procedure, shortened: as §1
# [25] = biological target: Fuc(a1-2)[Gal(a1-3)]Gal
# Procedure, shortened: as §1
# [26] = biological target: Gal(a1-3)Gal(b1-3)GlcNAc
# Procedure, shortened: as §1
# [27] = biological target: Gal(a1-6)Glc
# Procedure, shortened: as §1
# [28] = biological target: Gal(b1-3)Gal(b1-4)GlcNAc
# Procedure, shortened: as §1
# [29] = biological target: Gal(b1-3)GlcNAc(b1-3)Gal(b1-4)Glc
# Procedure, shortened: as §1
# [30] = biological target: Gal(b1-3)[Fuc(a1-4)]GlcNAc
# Procedure, shortened: as §1
# [31] = biological target: Gal(b1-4)GlcNAc(b1-3)[GlcNAc(b1-6)]Gal(b1-4)GlcNAc
# Procedure, shortened: as §1
# [32] = biological target: Gal(b1-4)GlcNAc(b1-6)[Gal(b1-3)]GalNAc
# Procedure, shortened: as §1
# [33] = biological target: Gal3S(b1-4)Glc
# Procedure, shortened: as §1
# [34] = biological target: Gal6S(b1-4)Glc6S
# Procedure, shortened: as §1
# [35] = biological target: Gal6S(b1-4)GlcNAc6S
# Procedure, shortened: as §1
# [36] = biological target: GalNAc(b1-3)Gal(a1-4)Gal(b1-4)GlcNAc
# Procedure, shortened: as §1
# [37] = biological target: GlcNAc(b1-2)Gal(b1-3)GalNAc
# Procedure, shortened: as §1
# [38] = biological target: GlcNAc(b1-4)Gal(b1-4)GlcNAc
# Procedure, shortened: as §1
# [39] = biological target: Man(a1-2)Man(a1-2)Man(a1-3)Man
# Procedure, shortened: as §1
# [40] = biological target: Neu5Ac(a2-3)Gal(b1-3)GalNAc
# Procedure, shortened: as §1
# [41] = biological target: Neu5Ac(a2-3)Gal(b1-4)GlcNAc(b1-2)Man(a1-3)[Neu5Ac(a2-6)Gal(b1-4)GlcNAc(b1-2)Man(a1-6)]Man(b1-4)GlcNAc(b1-4)GlcNAc
# Procedure, shortened: as §1
# [42] = biological target: Neu5Ac(a2-3)Gal(b1-4)GlcNAc(b1-6)[Gal(b1-3)]GalNAc
# Procedure, shortened: as §1
# [43] = biological target: Neu5Ac(a2-8)Neu5Ac
# Procedure, shortened: as §1
# [44] = biological target: Neu5Ac9Ac(a2-6)Gal(b1-4)GlcNAc
# Procedure, shortened: as §1
# [45] = biological target: Neu5Gc(b2-6)Gal(b1-4)GlcNAc
# Procedure, shortened: as §1
binder,measurement,setting,value
"NESD (Drosophila melanogaster), NP_610025.1 (protein) MGHHHHHHSSGVDLGTENLYFQSMMEVFTFEKSYLERLKEAEAVLSWEGAVMPASQVRSEWKSYVELKIEPAGWQAIWKIPRVICEDLKLRYPTIVYGYVEQVIFDELKAVFVVTAVQDSDVHLPESNEVSLVELWPTVQQENAALNVDTTAECIDRLRFFYTHVWMPWDKDYDDDRDWVQQHLQARIQLVCDLSKNRLPRPLALHMRTLLAEAKYIQQRLDYLELDLSDAESDDEAVELNDSVAEPARKQSKAGSANGCLNVSSLPVTDLMCLHLRMAIIRSEFEILENPEMRRAYSELQSNSLKRLRCSSGRTRQSEDLLVERNSISHVVTLPGKLQQQLELLKLAQTLVKPESKVQLSNTLQDVLSICQSNDDILLSPGEHTIKFLEHLNDNGSLRGLTQPEAILSPAADLSLLPVVCSSDEDSTLLVIDGDYTLSELVLDCRHVRRGILLRNGTLTMRGCRLLGDGSSSTQEGIVCMPGASVELKSCLIENFAVGVSMRPKSSAELGSVQFKTCKTGLELLEKSASVNLQGSKCSFENCALGILADGFVLGEQRTEKVLVLNKFSELQRYNEDNLLGNCSFYNCKKNVRVFNESGQLLAQRSHQQLLEDELGGENKENIQLV",glycan array binding signal (z-score),[1],0.437
same,glycan array binding signal (z-score),[2],1.18
same,glycan array binding signal (z-score),[3],-0.126
same,glycan array binding signal (z-score),[4],-0.108
same,glycan array binding signal (z-score),[5],-0.242
same,glycan array binding signal (z-score),[6],-0.219
same,glycan array binding signal (z-score),[7],-0.47
same,glycan array binding signal (z-score),[8],3.98
same,glycan array binding signal (z-score),[9],2.75
same,glycan array binding signal (z-score),[10],0.201
same,glycan array binding signal (z-score),[11],0.303
same,glycan array binding signal (z-score),[12],0.142
same,glycan array binding signal (z-score),[13],-0.195
same,glycan array binding signal (z-score),[14],0.201
same,glycan array binding signal (z-score),[15],1.17
same,glycan array binding signal (z-score),[16],0.349
same,glycan array binding signal (z-score),[17],6.3
same,glycan array binding signal (z-score),[18],-0.364
same,glycan array binding signal (z-score),[19],-0.316
same,glycan array binding signal (z-score),[20],0.313
same,glycan array binding signal (z-score),[21],0.016
same,glycan array binding signal (z-score),[22],0.068
same,glycan array binding signal (z-score),[23],0.256
"Langerin CRD (Homo sapiens), Q9UJ71 (protein) QVVSQGWKYFKGNFYYFSLIPKTWYSAEQFCVSRNSHLTSVTSESEQEFLYKTAGGLIYWIGLTKAGMEGDWSWVDDTPFNKVQSVRFWIPGEPNNAGNNEHCGNIKAPSLQAWNDAPCDKTFLFICKRPYVPSEPSAWSHPQFEK",glycan array binding signal (z-score),[1],0.647
same,glycan array binding signal (z-score),[24],0
same,glycan array binding signal (z-score),[25],4.04
same,glycan array binding signal (z-score),[26],-0.623
same,glycan array binding signal (z-score),[3],-0.487
same,glycan array binding signal (z-score),[27],-0.427
same,glycan array binding signal (z-score),[28],-0.488
same,glycan array binding signal (z-score),[29],-0.48
same,glycan array binding signal (z-score),[30],-0.279
same,glycan array binding signal (z-score),[31],0.314
same,glycan array binding signal (z-score),[32],-0.489
same,glycan array binding signal (z-score),[33],-0.325
same,glycan array binding signal (z-score),[34],4.01
same,glycan array binding signal (z-score),[35],6.72
same,glycan array binding signal (z-score),[36],-0.356
same,glycan array binding signal (z-score),[37],4.61
same,glycan array binding signal (z-score),[38],1.57
same,glycan array binding signal (z-score),[39],4.1
same,glycan array binding signal (z-score),[20],-0.352
same,glycan array binding signal (z-score),[40],-0.547
same,glycan array binding signal (z-score),[41],-0.647
same,glycan array binding signal (z-score),[42],-0.693
same,glycan array binding signal (z-score),[43],-0.544
same,glycan array binding signal (z-score),[44],-0.422
same,glycan array binding signal (z-score),[45],-0.263
